A short description of experiment [1]: qHTS assay to identify small molecule antagonists of the thyroid receptor (TR) signaling pathway (AID 743065). Also: nearly all actives have a fitted effect of over 55% in size. Also: potency is read from the fitted curve at half-maximal effect. A digest of the protocol: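 GH3.TRE-Luc rat pituitary cells (two TREs driving luciferase) were dosed with compound, then stimulated with 1 nM T3 (final) for 23.5 h at 37 C. ONE-Glo luminescence was the read-out, with CellTiter-Fluor fluorescence as the cytotoxicity counter-screen.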

The subject of experiment [2] is thyroid hormone receptor (rat, GH3 cells). The experiment is described as follows: qHTS assay to identify small molecule agonists of the thyroid receptor (TR) signaling pathway (AID 743066; calls by dose curve).
For experiment [3], the target named is Estrogen receptor (Homo sapiens) (UniProt P03372). The experiment is described as follows: qHTS assay to identify small molecule antagonists of the estrogen receptor alpha (ER-alpha) signaling pathway (AID 743069; active = well fitted curve in the direction sought with a large enough effect in the signal ratio in the repeat runs, not every such curve was filed as active; inconclusive = weak or mixed curves, or effect the other way; inactive = no such curve, though single readings can be large or run the other way; the % refers to the signal ratio; also: potency is read from the fitted curve at half-maximal effect). An outline of the steps:
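Reporter cells (ER-alpha-bla, HEK293 background) are conditioned overnight in stripped-serum medium (2% charcoal-stripped FBS). Compound and 17beta-estradiol exposure runs 18 hr at 37C, 5% CO2.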

A short description of experiment [4]: qHTS assay to identify small molecule antagonists of the estrogen receptor alpha (ER-alpha) signaling pathway - cell viability counter screen (AID 743074; calls by dose curve;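 also: HEK293 cells carrying ER-alpha-UAS-bla reporter stimulated with 17beta-estradiol; nearly all actives have a fitted effect of over 45% in size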; also: potency is read from the fitted curve at half-maximal effect).
Experiment [5] deals with Estrogen receptor (Homo sapiens) (UniProt P03372). Put plainly: qHTS assay to identify small molecule agonists of the estrogen receptor alpha (ER-alpha) signaling pathway (AID 743075; calls by dose curve;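 also: HEK293 GripTite cells with ER-alpha and UAS-driven beta-lactamase reporter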).
Estrogen receptor (Homo sapiens), sequence (P03372 whole entry, looked up): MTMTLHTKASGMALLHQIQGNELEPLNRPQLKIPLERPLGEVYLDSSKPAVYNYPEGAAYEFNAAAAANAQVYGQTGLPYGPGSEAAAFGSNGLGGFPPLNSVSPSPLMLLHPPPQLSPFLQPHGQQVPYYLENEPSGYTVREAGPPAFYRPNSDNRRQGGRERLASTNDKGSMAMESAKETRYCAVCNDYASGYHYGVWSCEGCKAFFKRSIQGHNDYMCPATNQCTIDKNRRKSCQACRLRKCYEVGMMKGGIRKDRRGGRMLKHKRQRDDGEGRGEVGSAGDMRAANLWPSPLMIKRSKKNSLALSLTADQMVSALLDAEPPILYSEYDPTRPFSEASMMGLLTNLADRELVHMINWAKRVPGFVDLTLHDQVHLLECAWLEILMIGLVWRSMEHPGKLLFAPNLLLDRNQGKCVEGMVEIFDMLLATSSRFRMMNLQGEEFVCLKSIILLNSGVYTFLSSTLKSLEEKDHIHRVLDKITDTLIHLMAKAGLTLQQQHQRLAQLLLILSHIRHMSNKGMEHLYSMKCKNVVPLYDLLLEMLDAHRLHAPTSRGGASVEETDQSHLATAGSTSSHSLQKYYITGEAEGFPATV
Experiment [6] has the same target. The experiment is described as follows: qHTS assay to identify small molecule agonists of the estrogen receptor alpha (ER-alpha) signaling pathway using the BG1 cell line (AID 743079). Also: nearly all actives have a fitted effect of over 20% in size. Also: potency is read from the fitted curve at half-maximal effect. The conditions noted are these: BG1Luc4E2 cells, ERE-luciferase agonist, 22 h; activation: at 70.3 µM (top of the series).
Experiment [7] is described as follows: qHTS assay to identify small molecule antagonists of the estrogen receptor alpha (ER-alpha) signaling pathway using the BG1 cell line (AID 743080; calls by dose curve;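 also: BG1 cells stimulated with 17beta-estradiol alongside compound; nearly all actives have a fitted effect of over 25% in size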; also: potency is read from the fitted curve at half-maximal effect). A digest of the protocol: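 BG1-Luc-4E2 cells (endogenous full-length ER-alpha, 4xERE luciferase) hormone-starved 5 days in charcoal-stripped FBS, plated 4,000/well for 24 h, then compound plus 17beta-estradiol for 21.5 h at 37 C; ONE-Glo luminescence read.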

Experiment [8] is described as follows: qHTS assay to identify small molecule antagonists of the estrogen receptor alpha (ER-alpha) signaling pathway using the BG1 cell line - cell viability counter screen (AID 743081).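 Also: compound given together with 17beta-estradiol as the ER stimulus; nearly all actives have a fitted effect of over 45% in size.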 Also: potency is read from the fitted curve at half-maximal effect.
The target of experiment [9] is Aromatase (Homo sapiens) (UniProt P11511). The experiment is described as follows: qHTS assay to identify aromatase inhibitors (AID 743083). Also: nearly all actives have a fitted effect of over 55% in size. Also: potency is read from the fitted curve at half-maximal effect.
Aromatase (Homo sapiens), sequence (P11511 whole entry, looked up): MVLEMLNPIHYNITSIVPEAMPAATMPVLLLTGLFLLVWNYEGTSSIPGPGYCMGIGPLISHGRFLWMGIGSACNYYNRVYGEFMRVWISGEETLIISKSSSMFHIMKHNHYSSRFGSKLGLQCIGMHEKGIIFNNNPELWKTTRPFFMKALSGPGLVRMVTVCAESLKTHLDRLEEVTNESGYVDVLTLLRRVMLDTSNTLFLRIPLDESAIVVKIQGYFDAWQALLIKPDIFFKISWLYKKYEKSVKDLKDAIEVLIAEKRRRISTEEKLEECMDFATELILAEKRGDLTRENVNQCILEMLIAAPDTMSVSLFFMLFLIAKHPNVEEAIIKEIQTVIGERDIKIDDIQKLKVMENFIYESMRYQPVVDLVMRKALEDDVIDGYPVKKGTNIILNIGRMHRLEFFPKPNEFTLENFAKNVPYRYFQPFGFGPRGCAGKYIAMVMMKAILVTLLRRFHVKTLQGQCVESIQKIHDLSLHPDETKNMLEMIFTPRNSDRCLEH
Experiment [10] can be described thus: qHTS assay to identify small molecule antagonists of the thyroid receptor (TR) signaling pathway - cell viability counter screen (AID 743064). Also: nearly all actives have a fitted effect of over 50% in size. Also: potency is read from the fitted curve at half-maximal effect. An outline of the steps: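 Counter screen for cytotoxicity: compound plus T3 (1 nM final) on GH3.TRE-Luc cells, 23.5 h at 37 °C, then fluorescence viability readout with CellTiter-Fluor.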

These results are taken from PubChem BioAssay (Tox21).

Values joined by “and” are separate entries in the source; they are usually repeats but may differ in a detail not shown here. Equal values may be shown once. Active and inactive are the calls of the source. Unless noted, calls follow the shape of the dose curve; as a rule, active = well fitted curve in the direction sought with a large enough effect in the repeat runs; inconclusive = weak or mixed curves; inactive = no such curve, though single readings can be large; an effect the other way counts as inactive or inconclusive.

With `CCC1(CC)C(=O)N=C(O)NC1=O`, the Potency result in experiment [1], in [2], in experiment [3], in experiment [4], in [5] and in experiment [6] was “inactive” each time. Further, the Potency entry in [7], in experiment [8] and in experiment [9] was “inactive” each time.
As for `CC(C)C(Br)C(=O)NC(N)=O` (stereo unspecified), the Potency entry in experiment [1], in experiment [2], in [3], in experiment [5], in experiment [6] and in experiment [7] was “inactive” in each case. Also, the Potency result in [8] and in [9] was “inactive” in each case.
Turning to `O=C(Cl)c1ccccc1F`, the Potency result in experiment [1], in experiment [2], in [3], in experiment [4], in experiment [5] and in experiment [6] was “inactive” each time. The Potency result in experiment [7], in [8] and in experiment [9] was “inactive” each time.
As to `[O-][Cl+3]([O-])([O-])O`, the Potency result in experiment [10], in experiment [4], in [8] and in experiment [9] was “inactive” in each case.
In the case of `ClC(Cl)C(Cl)(Cl)Cl`, the Potency entry in [1], in experiment [2], in experiment [3], in experiment [4], in experiment [5] and in [6] was “inactive” throughout. The Potency result in [7], in experiment [8] and in experiment [9] was “inactive” throughout.
On to `CCOP(=S)(NC(C)C)Oc1ccccc1C(=O)OC(C)C` (stereo unspecified), for which the Potency was 54.5 µM (active) in experiment [1] and 38.6 µM (active) in experiment [9]. Besides, the Potency result in experiment [2], in experiment [3], in experiment [5], in experiment [6] and in [8] was “inactive” each time.
With `N#CC(C#N)=NNc1cccc(Cl)c1`, the Potency was 3.44 µM (active) in experiment [10]; 0.692 µM [inconclusive] (active) in experiment [3]; 2.17 µM (active) in experiment [7]; 5.45 µM (active) in [8]; 2.73 µM (active) in experiment [9].
For the compound `CCOP(=O)(Sc1ccccc1)Sc1ccccc1`, the Potency entry in experiment [10], in experiment [4], in experiment [5] and in experiment [8] was “inactive” in each case.
As to `O=S(=O)(NS(=O)(=O)C(F)(F)F)C(F)(F)F`, the Potency result in [10], in [4] and in experiment [8] was “inactive” in each case.
With `Nc1nc(N)nc(Cl)n1`, the Potency entry in experiment [1], in [2], in [3], in experiment [4], in experiment [5] and in [6] was “inactive” each time. Further, the Potency result in experiment [7], in [8] and in experiment [9] was “inactive” each time.
For the compound `O.O.O.O.O.O.O=S(=O)([O-])[O-].[Ni+2]`, the Potency entry in experiment [10], in experiment [4], in [8] and in experiment [9] was “inactive” each time.
For the compound `O.O.O.O.O.O.O.O=S(=O)([O-])[O-].[Co+2]`, the Potency result in experiment [10], in experiment [8] and in experiment [9] was “inactive” in each case.
On to `CCC(C)c1cccc(C(C)CC)c1O` (stereo unspecified), for which the Potency in experiment [1] is 61.1 µM (active). In addition, the Potency result in experiment [2], in experiment [3], in [4], in experiment [5], in experiment [6] and in experiment [7] was “inactive” throughout. Also, in experiment [8], the Potency entry is “inactive”.
Turning to `COC(=O)C(C)N(C(=O)c1ccco1)c1c(C)cccc1C` (stereo unspecified), the Potency entry in [1], in experiment [2], in [3], in experiment [4], in experiment [5] and in experiment [6] was “inactive” in each case. In addition, the Potency result in experiment [8] and in experiment [9] was “inactive” throughout.
For the compound `c1ccc(Nc2ccc(Nc3ccccc3)cc2)cc1`, the figures for the Potency in experiment [1], in experiment [3] and in experiment [6] were 9.65 µM (active), 1.73 µM [inconclusive] (active) and 6.09 µM (active), respectively. For the same compound, the Potency entry in [2], in experiment [4], in experiment [8] and in [9] was “inactive” throughout.
In the case of `c1ccc(N=NNc2ccccc2)cc1`, the Potency entry in [1], in experiment [2], in experiment [4], in experiment [5] and in experiment [9] was “inactive” in each case. Moreover, the Potency in experiment [3] is 21.9 µM [inhibitor] (active); in experiment [6], 14.2 µM (active) and 54.5 µM (active); in [7], 68.6 µM (active).
As to `CSC(=O)c1c(C(F)F)nc(C(F)(F)F)c(C(=O)SC)c1CC(C)C`, the figures for the Potency in [10] and in [9] were 54.2 µM (active) and 68.2 µM (active), respectively. For the same compound, the Potency result in [4], in [5], in experiment [6], in experiment [7] and in [8] was “inactive” each time.
Take `CC(=O)[O][Sn]([c]1ccccc1)([c]1ccccc1)[c]1ccccc1`: the Potency in experiment [10] was 0.172 µM (active); in [4], 0.195 µM (active); in [8], 3.86 µM (active).
Regarding `CCOC(=O)CCN(SN(C)C(=O)Oc1cccc2c1OC(C)(C)C2)C(C)C`, the Potency result in [10], in experiment [4], in experiment [5], in experiment [6], in experiment [7] and in [8] was “inactive” each time. The Potency entry in experiment [9] is “inactive”.
Turning to `CCCCc1ccccc1`, the Potency entry in experiment [1], in experiment [2], in experiment [3], in experiment [4], in experiment [5] and in experiment [6] was “inactive” each time. The Potency result in experiment [7], in [8] and in experiment [9] was “inactive” each time.
`Oc1cccc(Cl)c1Cl`: the Potency result in experiment [1], in experiment [2], in experiment [3], in [4], in [5] and in [6] was “inactive” in each case. The Potency entry in [7], in experiment [8] and in [9] was “inactive” throughout.
As to `OCC(Br)CBr` (stereo unspecified), the Potency entry in experiment [1], in [2], in experiment [3], in experiment [4], in [5] and in experiment [6] was “inactive” in each case. The Potency result in experiment [7], in [8] and in [9] was “inactive” throughout.
As for `CCc1cccc(C)c1N(C(=O)CCl)[C@@H](C)COC`, the Potency result in [10], in [4] and in [8] was “inactive” in each case.
On to `CN(C)c1ccc(N)cc1`, for which the Potency in [1] is 47.4 µM (active); in experiment [3] it was 60.2 µM [inconclusive] (active); in [6], 7.51 µM (active). The Potency result in experiment [2] and in [5] was “inactive” in each case.
With `CC1CN1` (stereo unspecified), the Potency result in experiment [1], in experiment [2], in experiment [3], in experiment [4], in experiment [5] and in [6] was “inactive” in each case. The Potency entry in experiment [7], in experiment [8] and in experiment [9] was “inactive” each time.
